Reference: PubChem BioAssay (NCATS)
Records with an inconclusive call do not appear. A call without a number means that no potency is given here. A number with no mark means an inactive call. Calls of active or inactive are those of the source. The call rests on the fitted dose curve; in most records, active means well fitted curve in the direction sought with a large enough effect; inconclusive means small, poorly fitted or top-dose-only effect, or another doubt; inactive means no such curve, though single readings can be large; an effect the other way counts as inactive or inconclusive.

Experiments:
[1] = biological target: Rap guanine nucleotide exchange factor 3 (Homo sapiens) (UniProt O95398); assay: Confirmatory qHTS for antagonist of cAMP-regulated guanine nucleotide exchange factor 3 (EPAC1) (AID 1645880); conditions: EPAC1 Rap1B-BODIPY-GDP exchange, fluorescence; activity, negative = inhibition: at 115 µM (top of the series); further: nearly all actives have a fitted effect of over 55% in size; further: potency means the concentration at half of the fitted maximal effect
Outline: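 Released BODIPY-GDP fluoresces less than Rap1-bound BODIPY-GDP; the signal is followed at 480/540 nm at 5-min intervals over 30 min, after 5 min at room temperature. Reactions contain 100 nM EPAC1, 250 nM RAP1B-BODIPY-GDP and 50 uM GDP; results are normalized to ATA and DMSO.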

[2] = biological target: Rap guanine nucleotide exchange factor 4 (Homo sapiens) (UniProt Q8WZA2); assay: Confirmatory qHTS for agonist of cAMP-regulated guanine nucleotide exchange factor 4 (EPAC2) (AID 1645884);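 further: nucleotide exchange releases bodipy-GDP from Rap1 and this lowers its fluorescence; nearly all actives have a fitted effect of over 65% in size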; further: potency means the concentration at half of the fitted maximal effect
[3] = biological target: Rap guanine nucleotide exchange factor 4 (Homo sapiens) (UniProt Q8WZA2); assay: Confirmatory qHTS for antagonist of cAMP-regulated guanine nucleotide exchange factor 4 (EPAC2) (AID 1645885); further: nearly all actives have a fitted effect of over 25% in size; further: potency means the concentration at half of the fitted maximal effect
[4] = biological target: Rap guanine nucleotide exchange factor 3 (Homo sapiens) (UniProt O95398); assay: Counterscreen qHTS for antagonist of cAMP-regulated guanine nucleotide exchange factor 3 (EPAC1) (AID 1645888)
Outline: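 Rap1B–BODIPY-GDP (250 nM) with 50 uM GDP; compounds pin-transferred to 9.74 nM–152 uM final (activator) or from 7.32 nM upwards (inhibitor). Fluorescence Ex/Em 480/540 nm read at 5 and 30 min, then after adding cAMP or buffer, at room temperature.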

Sequence of Rap guanine nucleotide exchange factor 3 (Homo sapiens) (O95398 whole entry, looked up): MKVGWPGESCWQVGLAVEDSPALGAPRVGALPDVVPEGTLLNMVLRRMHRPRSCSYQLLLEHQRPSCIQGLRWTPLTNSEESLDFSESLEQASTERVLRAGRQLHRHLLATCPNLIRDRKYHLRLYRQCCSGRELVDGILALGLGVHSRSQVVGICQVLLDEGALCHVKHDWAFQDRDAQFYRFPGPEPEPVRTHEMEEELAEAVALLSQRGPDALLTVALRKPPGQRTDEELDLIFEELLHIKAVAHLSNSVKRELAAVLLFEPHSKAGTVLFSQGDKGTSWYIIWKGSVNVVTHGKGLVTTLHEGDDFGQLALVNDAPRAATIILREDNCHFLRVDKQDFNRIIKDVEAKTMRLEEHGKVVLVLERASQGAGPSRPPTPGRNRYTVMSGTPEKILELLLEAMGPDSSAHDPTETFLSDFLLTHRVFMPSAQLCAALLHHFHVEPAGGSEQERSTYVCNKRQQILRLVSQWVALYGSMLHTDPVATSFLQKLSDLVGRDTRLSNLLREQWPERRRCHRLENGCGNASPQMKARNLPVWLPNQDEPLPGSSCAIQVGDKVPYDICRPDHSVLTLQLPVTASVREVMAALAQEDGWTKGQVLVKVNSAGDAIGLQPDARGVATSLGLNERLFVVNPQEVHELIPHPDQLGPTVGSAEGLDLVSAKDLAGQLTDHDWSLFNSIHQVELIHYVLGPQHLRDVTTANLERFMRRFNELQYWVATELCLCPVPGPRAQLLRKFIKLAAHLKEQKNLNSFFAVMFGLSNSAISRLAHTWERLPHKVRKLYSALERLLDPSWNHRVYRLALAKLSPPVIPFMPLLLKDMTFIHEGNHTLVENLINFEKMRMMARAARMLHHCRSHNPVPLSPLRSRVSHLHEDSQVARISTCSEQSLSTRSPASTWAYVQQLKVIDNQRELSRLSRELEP
Sequence of Rap guanine nucleotide exchange factor 4 (Homo sapiens) (Q8WZA2 whole entry, looked up): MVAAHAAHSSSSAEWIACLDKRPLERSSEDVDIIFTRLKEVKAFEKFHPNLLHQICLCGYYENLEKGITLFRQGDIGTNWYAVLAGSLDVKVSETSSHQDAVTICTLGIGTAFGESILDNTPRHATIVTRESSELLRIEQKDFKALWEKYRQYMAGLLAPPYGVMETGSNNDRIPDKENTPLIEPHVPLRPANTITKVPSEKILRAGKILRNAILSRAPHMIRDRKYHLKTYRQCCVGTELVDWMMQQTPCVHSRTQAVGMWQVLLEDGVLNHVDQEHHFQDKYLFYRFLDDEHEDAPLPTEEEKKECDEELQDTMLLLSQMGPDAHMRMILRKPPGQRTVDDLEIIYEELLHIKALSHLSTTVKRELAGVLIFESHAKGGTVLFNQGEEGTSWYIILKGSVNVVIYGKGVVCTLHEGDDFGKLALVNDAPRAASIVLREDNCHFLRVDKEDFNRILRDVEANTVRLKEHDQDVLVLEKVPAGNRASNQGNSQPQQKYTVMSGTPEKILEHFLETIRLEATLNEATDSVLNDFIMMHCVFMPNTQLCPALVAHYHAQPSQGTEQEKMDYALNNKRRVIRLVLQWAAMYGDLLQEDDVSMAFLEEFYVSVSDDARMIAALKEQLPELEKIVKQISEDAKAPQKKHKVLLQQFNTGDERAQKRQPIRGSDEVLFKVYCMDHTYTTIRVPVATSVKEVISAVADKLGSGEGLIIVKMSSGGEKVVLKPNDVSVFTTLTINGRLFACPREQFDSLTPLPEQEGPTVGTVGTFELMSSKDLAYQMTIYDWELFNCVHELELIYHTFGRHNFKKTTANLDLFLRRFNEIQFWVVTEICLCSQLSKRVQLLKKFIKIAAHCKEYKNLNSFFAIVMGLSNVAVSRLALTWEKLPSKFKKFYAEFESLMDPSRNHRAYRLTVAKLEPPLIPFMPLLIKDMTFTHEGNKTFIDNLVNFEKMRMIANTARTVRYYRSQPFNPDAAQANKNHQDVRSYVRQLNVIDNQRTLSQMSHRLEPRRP

Structure (SMILES)	Potency [1]	activation [2]	Potency [3]	activity change, negative = inhibition [4]	Potency [2]	Potency [4]
COc1ccc(OC)c(NC(=S)N2c3ccccc3CC2C)c1 (stereo not drawn)	inactive	12.4% [at 17.1 µM, percent relative to cAMP agonist control]	inactive	-17.1% [at 30.8 µM]		
COC(=O)C1=CC(C(=O)c2cccs2)=NN(c2ccc(OC)cc2)C1C(=O)OC (stereo not drawn)	inactive	9.11% [at 17.1 µM, percent relative to cAMP agonist control]	inactive	-26% [at 30.8 µM]		
C=CCN1C(=O)c2cccc3c(N4CCCCC4)ccc(c23)C1=O	inactive		inactive		112 µM (active)	inactive
CCN(CC)c1ccc2cc(C(N)=O)c(=N)oc2c1	inactive	2.03% [at 17.1 µM, percent relative to cAMP agonist control]	inactive	-1.22% [at 30.8 µM]		
COC(=O)c1ccc2nc(-c3ccccc3)c(Cc3cccc(F)c3)n2c1	inactive	4.96% [at 17.1 µM, percent relative to cAMP agonist control]	inactive	10% [at 30.8 µM]		
CN(C)c1ccc(/C=C/C(=O)c2cccc(Br)c2)cc1	inactive	-16% [at 17.1 µM, percent relative to cAMP agonist control]	inactive	21.2% [at 30.8 µM]		
CN(C)c1ccc(C2C=C(c3ccc(Cl)cc3OC(F)F)Nc3ncnn32)cc1 (stereo not drawn)	inactive	4.39% [at 17.1 µM, percent relative to cAMP agonist control]	inactive	-14.7% [at 30.8 µM]		
Oc1c(C(c2ccccc2)N2CCN(c3ccccc3)CC2)sc2nc(-c3ccco3)nn12 (stereo not drawn)	inactive		inactive		inactive	inactive
Nc1c(C(=O)C2CC2)sc2nc(-c3cccs3)cc(C(F)(F)F)c12	inactive		75.7 µM (active)		100 µM (active)	inactive
Cc1ccc(S(=O)(=O)C2(C(=O)Nc3ccc(Br)cc3)CC2)cc1	inactive	6.34% [at 17.1 µM, percent relative to cAMP agonist control]	inactive	-6.73% [at 30.8 µM]		
Cc1ccc(Nc2cc(C)nc3c(C)ccc([N+](=O)[O-])c23)cc1	inactive	6.25% [at 17.1 µM, percent relative to cAMP agonist control]	inactive	4.53% [at 30.8 µM]		
O=S(=O)(NCC(c1ccco1)N1CCc2ccccc21)c1ccccc1 (stereo not drawn)	inactive	5.38% [at 17.1 µM, percent relative to cAMP agonist control]	inactive	-0.643% [at 30.8 µM]		
Cc1ccc2cccc(OC(=O)c3c(F)cccc3Cl)c2n1	inactive		inactive		inactive	inactive
CCOc1cc(/C=N/NC(=O)c2ccc(-c3csc(Nc4ccc(C)cc4)n3)cc2)ccc1OCC(=O)O	23.9 µM (active)		inactive		inactive	inactive
Cc1ccc2nc(/C(C#N)=C\c3ccc(N4CCOCC4)o3)[nH]c2c1	inactive	11.1% [at 17.1 µM, percent relative to cAMP agonist control]	inactive	15.8% [at 30.8 µM]		
CN(C)c1ccc(C(=O)/C=C/c2ccc(Br)cc2)cc1	inactive		inactive		112 µM (active)	inactive
CN1CCc2c(sc(NC(=O)CSc3ccccc3)c2-c2nc3ccccc3s2)C1	inactive		inactive		inactive	inactive
COc1ccc(C(=O)/C=C/c2ccc(N(C)C)cc2)c(OC)c1	inactive		inactive		inactive	inactive
CC(/C=C/c1ccc(N(C)C)cc1)=N\N=C1\NC(=O)CC(C(=O)Nc2ccccc2)S1 (stereo not drawn)	inactive	10% [at 17.1 µM, percent relative to cAMP agonist control]	inactive	-3.02% [at 30.8 µM]		

Structure (SMILES)	Potency [1]	activation [2]	Potency [3]	activity change, negative = inhibition [4]	Potency [2]	Potency [4]
CC(OC(=O)/C(C#N)=C/c1ccc(N(C)C)cc1)C(=O)N(C)Cc1ccccc1 (stereo not drawn)	inactive	3.68% [at 17.1 µM, percent relative to cAMP agonist control]	inactive	-0.358% [at 30.8 µM]		
CCOC(=O)C1CCCN(c2c(C(=O)c3ccccc3)cnc3ccc(OC)cc23)C1 (stereo not drawn)	inactive	6.11% [at 17.1 µM, percent relative to cAMP agonist control]	inactive	19.5% [at 30.8 µM]		
CCOC(=O)C1=C(C)N=c2s/c(=C\c3cccn3C)c(=O)n2C1c1cccc(OC)c1OC (stereo not drawn)	inactive	19.2% [at 17.1 µM, percent relative to cAMP agonist control]	inactive	-4.43% [at 30.8 µM]		
CNC(=O)N(C1=NCC(C)(C)S1)c1ccc(F)c(Cl)c1	inactive		inactive		inactive	inactive
O=C(O)c1ccccc1NS(=O)(=O)c1ccc(NN=Cc2cccc(Cl)c2)c([N+](=O)[O-])c1	75.7 µM (active)		inactive		inactive	inactive
CC1CCN(c2ccc3c(c2)S(=O)(=O)c2cccc(C(=O)NCc4cccc(F)c4)c2C3=O)CC1	inactive		inactive		112 µM (active)	inactive
CN(C)c1ccc(/C=C(\C#N)C(=O)c2ccccc2)cc1	inactive	17.4% [at 17.1 µM, percent relative to cAMP agonist control]	inactive	15.5% [at 30.8 µM]		
COc1ccc(OC)c(/C=C/c2nc3ccccc3[nH]c2=O)c1	inactive		75.7 µM (active)		100 µM (active)	inactive
COC(=O)c1ccccc1C(=O)c1cccc2ccccc12	inactive		inactive		inactive	inactive
O=c1[nH]c2ccccc2nc1/C=C(\O)c1cccs1	inactive	1.73% [at 17.1 µM, percent relative to cAMP agonist control]	inactive	-7.08% [at 30.8 µM]		
O=C(c1cccs1)N(Cc1cccnc1)c1nc2c(Cl)cccc2s1	inactive		inactive		inactive	inactive
COc1ccc(NC(=O)c2c(-c3ccccc3)c(-c3ccccc3)nn(C)c2=O)c(OC)c1	inactive		inactive		inactive	inactive
COc1ccc(N=Cc2c(O)ccc3ccccc23)cc1	inactive	6.9% [at 17.1 µM, percent relative to cAMP agonist control]	inactive	17.7% [at 30.8 µM]		
CCOc1ccccc1Oc1nc(C)nc2c1oc1ccccc12	inactive		inactive		inactive	inactive
COc1cccc(-n2c(SCC(=O)Nc3ccc(F)cc3F)nc3c([nH]c4ccccc43)c2=O)c1	inactive		inactive		inactive	inactive
COc1ccc(OC)c(/C=C2\SC(=S)N(Cc3cccnc3)C2=O)c1	inactive	3.3% [at 17.1 µM, percent relative to cAMP agonist control]	inactive	-3.11% [at 30.8 µM]		
Nc1ccccc1Oc1ccc2ccccc2c1	inactive		inactive		inactive	inactive
CC(NC(=O)/C(C#N)=C/c1ccc(N2CCOCC2)cc1)c1ccccc1 (stereo not drawn)	inactive		inactive		112 µM (active)	inactive
